Results on eight compounds are retold here after PubChem BioAssay.

Assay [1] can be described thus: compound effects on lung adenocarcinoma cell viability – A549, calcein-AM fluorescence, 48 h, basal, profiling panel (AID 1162). Further: test concentration not given here. Conditions: higher = more signal.
Assay [2] can be described thus: compound effects on differentiated 3T3-L1 adipocyte viability – cell-based, 3T3-L1 adipocytes, calcein-AM fluorescence, 48 h, basal, profiling panel (AID 1163). Further: test concentration not given here. Conditions: 3T3-L1 adipocytes viability, higher = more signal.
Assay [3] can be described thus: compound effects on hepatocellular carcinoma cell viability – HepG2, calcein-AM fluorescence, 48 h, basal, profiling panel (AID 1164). Further: test concentration not given here. Conditions: higher = more signal.
Assay [4] is described as follows: compound effects on multiple myeloma cell viability – MM1S, calcein-AM fluorescence, 48 h, basal, profiling panel (AID 1165). Further: test concentration not given here. The conditions noted are these: higher = more signal.
The nature of assay [5]: calcein-AM signal in unstimulated myeloma cells – cell-based, calcein-AM fluorescence, 48 h, PK04 Diversity Set, profiling panel (AID 1166).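 Further: cells grown under basal conditions without added stimulus; test concentration not given here.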 The conditions noted are these: RPMI8226 myeloma viability, higher = more signal.
The nature of assay [6]: JC-1 mitochondrial signal, unstimulated HepG2 cells – cell-based, JC-1 fluorescence, 24 h, 100 nL compound, profiling panel (AID 1167). Further: test concentration not given here. The conditions noted are these: HepG2 mitochondrial potential, higher = more signal.
Assay [7] in a line: JC-1 mitochondrial signal, unstimulated adipocytes – cell-based, JC-1 fluorescence, 3T3-L1 adipocytes, 24 h, 100 nL compound, profiling panel (AID 1168). Further: test concentration not given here. Conditions: JC-1 mitochondrial fluorescence, higher = more signal, called active from +8 up or from −8 down.
Assay [8] is described as follows: JC-1 mitochondrial signal, unstimulated myeloma cells – cell-based, JC-1 fluorescence, RPMI8226, 24 h, 100 nL compound, profiling panel (AID 1169). Further: test concentration not given here. The conditions noted are these: JC-1 mitochondrial potential fluorescence, higher = more signal.
Assay [9] in a line: JC-1 mitochondrial signal, unstimulated MM1S myeloma – cell-based, JC-1 fluorescence, 24 h, 100 nL compound, profiling panel (AID 1170). Further: test concentration not given here. The conditions noted are these: MM1S mitochondrial potential, higher = more signal.
Assay [10] can be described thus: resazurin metabolic signal in A549 cells – cell-based, resazurin fluorescence, 24 h, PK04 Diversity Set, profiling panel (AID 1171). Further: test concentration not given here. The conditions noted are these: A549 viability, higher = more signal, called active from +8 up or from −8 down.
The nature of assay [11]: resazurin metabolic signal in HepG2 cells – cell-based, resazurin fluorescence, 24 h, PK04 Diversity Set, profiling panel (AID 1172). Further: test concentration not given here. Conditions: HepG2 viability, higher = more signal. A general note: Resazurin is reduced to fluorescent resorufin, in cell work by metabolically active cells.
Assay [12] can be described thus: budding yeast growth changes without added modifier – OD600, strain BY4716, 24 h, basal condition, primary screen (AID 1173). Conditions: S. cerevisiae BY4716 growth, OD600, 24 h; higher = more signal, called active from +8 up or from −8 down.
Assay [13] in a line: viability profiling in MM1S myeloma cells – cell-based, resazurin fluorescence, basal, 24 h, PK04 Diversity Set, profiling panel (AID 1174). Further: test concentration not given here. The conditions noted are these: higher = more signal, called active from +8 up or from −8 down.
Assay [14] deals with Dihydroorotate dehydrogenase (quinone), mitochondrial (Plasmodium falciparum (isolate 3D7)) (UniProt Q08210). Briefly: inhibition of P. falciparum DHODH – biochemical, C-terminal His tag, absorbance 600 nm, primary screen (AID 1175).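 Further: recombinant parasite enzyme with a five histidine tag at its C terminus; test concentration not given here.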 The conditions noted are these: PfDHODH enzyme, DCIP absorbance 600 nm; higher = more signal, called active from +8 up or from −8 down.
Dihydroorotate dehydrogenase (quinone), mitochondrial (Plasmodium falciparum (isolate 3D7)), sequence (Q08210 whole entry, looked up): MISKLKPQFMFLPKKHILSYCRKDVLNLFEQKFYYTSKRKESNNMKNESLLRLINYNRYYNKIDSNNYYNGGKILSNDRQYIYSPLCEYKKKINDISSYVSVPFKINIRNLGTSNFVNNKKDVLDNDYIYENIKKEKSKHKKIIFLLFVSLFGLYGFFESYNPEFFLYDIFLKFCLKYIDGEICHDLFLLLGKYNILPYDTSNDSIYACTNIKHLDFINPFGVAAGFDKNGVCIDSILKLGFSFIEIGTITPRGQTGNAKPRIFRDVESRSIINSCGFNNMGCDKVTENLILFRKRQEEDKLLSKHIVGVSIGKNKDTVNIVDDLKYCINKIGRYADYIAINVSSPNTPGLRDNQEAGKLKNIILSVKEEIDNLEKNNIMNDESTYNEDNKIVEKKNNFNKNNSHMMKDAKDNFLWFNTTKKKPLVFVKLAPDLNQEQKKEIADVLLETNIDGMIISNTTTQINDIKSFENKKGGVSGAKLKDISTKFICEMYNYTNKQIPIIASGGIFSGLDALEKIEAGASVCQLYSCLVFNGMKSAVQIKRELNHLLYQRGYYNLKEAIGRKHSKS
Assay [15] can be described thus: inhibition of PAO1 biofilm formation – strain PAO1, LB-PBS medium, absorbance 600 nm, primary screen (AID 1176). Further: test concentration not given here. The conditions noted are these: P. aeruginosa PAO1 growth/biofilm, A600, 12 h; higher = more signal.
The nature of assay [16]: growth modulation of vineyard yeast isolate – strain RM11-1a, OD600, basal, 24 h, primary screen (AID 1177).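 Further: cultures grown under basal conditions with no added stressor; test concentration not given here.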 The conditions noted are these: S. cerevisiae RM11-1a growth, OD600, 24 h; higher = more signal, called active from +8 up or from −8 down.
The nature of assay [17]: growth of efflux-deficient E. coli DRC39 – strain DRC39, OD650, 24 h, E. coli filamentation inducers, primary screen (AID 1178).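 Further: growth measured as culture turbidity by optical density at 650 nm; test concentration not given here.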 The conditions noted are these: E. coli DRC39 acrAB, higher = more signal, called active from +8 up or from −8 down.
The nature of assay [18]: growth of efflux-deficient E. coli DRC39 – strain DRC39, OD650, 48 h, E. coli filamentation inducers, primary screen (AID 1179).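 Further: screen aims at cell division blockers that make cells filament.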 The conditions noted are these: E. coli DRC39 delta-acrAB growth, higher = more signal, called active from +8 up or from −8 down.
The nature of assay [19]: viability profiling in RPMI8226 myeloma cells – cell-based, resazurin fluorescence, basal, 24 h, PK04 Diversity Set, profiling panel (AID 1180).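 Further: RPMI8826 multiple myeloma cell line at 5000 cells per well; test concentration not given here.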 Conditions: higher = more signal.
In assay [20] the target is E3 ubiquitin-protein ligase XIAP (Homo sapiens) (UniProt P98170). Description: small molecules binding XIAP protein – biophysical, small-molecule microarray, fluorescence 635 nm, primary screen (AID 1181).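 Further: score merges 667 nm emission and signal to noise over triplicate slides.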 The conditions noted are these: higher = more signal.
E3 ubiquitin-protein ligase XIAP (Homo sapiens), sequence (P98170 whole entry, looked up): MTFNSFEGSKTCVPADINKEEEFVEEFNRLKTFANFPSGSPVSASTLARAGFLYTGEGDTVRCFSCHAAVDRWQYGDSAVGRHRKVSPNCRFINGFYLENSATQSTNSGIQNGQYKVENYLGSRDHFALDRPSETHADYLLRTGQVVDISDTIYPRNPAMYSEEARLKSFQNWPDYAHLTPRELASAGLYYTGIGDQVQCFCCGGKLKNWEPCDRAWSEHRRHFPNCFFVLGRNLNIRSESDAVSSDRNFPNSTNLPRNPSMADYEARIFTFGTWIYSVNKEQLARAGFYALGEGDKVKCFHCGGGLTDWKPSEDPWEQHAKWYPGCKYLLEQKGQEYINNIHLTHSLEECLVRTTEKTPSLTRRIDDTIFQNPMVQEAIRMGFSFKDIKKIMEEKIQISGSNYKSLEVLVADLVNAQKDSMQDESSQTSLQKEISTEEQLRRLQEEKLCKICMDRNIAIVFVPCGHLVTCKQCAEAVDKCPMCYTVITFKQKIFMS

Active and inactive are the calls of the source. Unless noted, how the calls were made is not given here.

As to `C=CCC(OC(C)=O)[C@@H]1[C@@H](N(Cc2ccc(-c3cccc(C(F)(F)F)c3)o2)C(=O)Cc2ccc(F)cc2)c2cc(OCCCO)ccc2N1C(=O)c1ccc(-c2ccccc2)cc1` (stereo not given in full), the z-score in [1] was 0.468; in [2], 0.145; in [3], 0.536; in assay [4], 1.16; in [5] it was -0.147; in [6] it was 1.88. In addition, the z-score in [7] was -1.64 (inactive); in [8] it was -0.582; in [9], 0.286; in [10], 0.303 (inactive); in [11], -0.138; in [12], -0.0284 (inactive). Also, the z-score was 0.314 (inactive) in assay [13]; 1.11 (inactive) in assay [15]; -0.12 (inactive) in assay [16]; -0.124 (inactive) in assay [17]; -0.143 (inactive) in [18]; 0.171 in assay [19]. Also, the composite z-score in [14] is -0.262 (inactive); in assay [20], -0.184.

Take `NC(=O)NCC#Cc1ccc2c(c1)[C@]1(C(=O)N2)[C@H](C(N)=O)[C@H]2C(=O)O[C@H](c3ccccc3)[C@H](c3ccccc3)N2[C@@H]1c1ccccc1OCCO`: the z-score in assay [1] is -1.23; in [2] it was 0.634; in [3], -0.945; in [4] it was -0.211; in assay [5] it was -0.186; in assay [6], -1.01. Further, the z-score in assay [7] is -0.287 (inactive); in assay [8], -1.05; in assay [9], -0.386; in assay [10], 0.79 (inactive); in assay [11], 0.979; in assay [12], -0.275 (inactive). The z-score is 0.369 (inactive) in [13]; 0.75 (inactive) in [15]; 0.785 (inactive) in assay [16]; 0.285 (inactive) in [17]; 0.0072 (inactive) in [18]; 0.295 in [19]. Further, the figures for the composite z-score in [14] and in assay [20] were -0.793 (inactive) and 0.234, respectively.

Take `CCCC[C@@H]1C[C@H]1[C@@H](NC(=O)c1cccs1)c1ccc(Cl)cc1`: the z-score is -1.36 in assay [1]; 1.11 in assay [2]; -1.02 in [3]; -0.992 in assay [4]; -2.99 in [5]; -1.16 in assay [6]. The z-score in assay [7] is 0.53 (inactive); in assay [8], -0.912; in assay [9] it was -0.53; in assay [10], 0.6 (inactive); in assay [11] it was -0.513; in assay [12], 0.831 (inactive). Moreover, the z-score was -0.0593 (inactive) in assay [13]; 2.82 (inactive) in assay [15]; 0.595 (inactive) in [16]; -0.249 (inactive) in [17]; -0.586 (inactive) in [18]; 0.513 in assay [19]. Further, the composite z-score in [14] was -3.8 (inactive); in [20], 0.267.

As for `O=C(NCc1ccccc1)c1ccc(Br)cc1[N+](=O)[O-]`, the z-score in assay [1] is -0.787; in [2] it was 0.0153; in assay [3], 0.0565; in [4] it was -0.0086; in [5] it was 0.287; in [6], -0.0457. Besides, the z-score in [7] was 0.346 (inactive); in assay [8], -0.745; in [9] it was 0.189; in assay [10], 0.0828 (inactive); in [11] it was 0.0759; in assay [12], -2.42 (inactive). In addition, the z-score in assay [13] was 0.0636 (inactive); in assay [15], -0.131 (inactive); in [16], -0.465 (inactive); in assay [17], 0.986 (inactive); in assay [18], -0.411 (inactive); in assay [19], -0.447. Moreover, the composite z-score is -1.37 (inactive) in assay [14] and -0.127 in [20].

Turning to `COc1ccc([Si](C)(C)[C@@H]2[C@@H](CCO)O[C@]3(C(=O)N(Cc4ccc(NC(=O)[C@H](C)O)cc4)c4ccccc43)[C@H]2C)cc1`, the z-score in assay [1] was -2.45; in assay [2] it was 1.63; in assay [3], -2.43; in assay [4] it was -2.97; in [5], -2.49; in [6] it was -1.84. Moreover, the z-score in [7] is 0.492 (inactive); in [8] it was -1.12; in assay [9] it was -0.492; in assay [10], -2.95 (inactive); in assay [11], -1.84; in [12], -0.177 (inactive). The z-score in assay [13] was -6.71 (inactive); in assay [15] it was -0.717 (inactive); in [16], 3.7 (inactive); in assay [17], 1.26 (inactive); in assay [18] it was 0.335 (inactive); in [19], -5.69. Moreover, the composite z-score in assay [14] is -1.07 (inactive); in assay [20], -0.0497.

For the compound `COC(=O)C[C@H]1O[C@]2(C(=O)N(Cc3ccccc3)c3ccc(I)cc32)[C@@H](C)[C@@H]1[Si](C)(C)c1ccc(OC)cc1`, the z-score in assay [1] was -0.344; in [2] it was 1.02; in assay [3], 0.638; in assay [4], -0.077; in assay [5], -1.22; in [6] it was 2.66. The z-score in assay [7] was -1.07 (inactive); in assay [8], -0.226; in [9] it was 0.211; in assay [10] it was -0.923 (inactive); in [11], -0.583; in [12], -2.01 (inactive). For the same compound, the z-score in assay [13] is -0.146 (inactive); in assay [15] it was -0.435 (inactive); in assay [16] it was 0.765 (inactive); in assay [17], -0.493 (inactive); in [18], -0.598 (inactive); in [19] it was -0.196. In addition, the composite z-score in [14] is 0.94 (inactive); in assay [20], -0.211.

Consider `COC(=O)[C@@]1(Cc2ccccc2)[C@H]2c3cc(C(=O)N4CCCC4)n(CCN4CNCC4=O)c3C[C@H]2CN1C(=O)c1ccccc1`, for which the z-score is -0.626 in assay [1]; 0.337 in assay [2]; -0.509 in assay [3]; 0.312 in [4]; 0.261 in assay [5]; -0.314 in assay [6]. For the same compound, the z-score was 0.251 (inactive) in assay [7]; -0.185 in assay [8]; -0.777 in assay [9]; 0.0269 (inactive) in assay [10]; 0.276 in [11]; 0.864 (inactive) in assay [12]. The z-score in assay [13] is 0.327 (inactive); in assay [15] it was -0.167 (inactive); in assay [16], -0.189 (inactive); in [17], 0.499 (inactive); in [18], -0.321 (inactive); in assay [19], 0.742. The composite z-score in [14] is -0.482 (inactive); in assay [20], 0.414.

In the case of `C=C(C)[C@@H]1CC=C(C(O)C2C=CC3C(=O)NC(=O)C3N2Nc2ccccn2)CC1` (stereo not given in full), the z-score was -0.592 in [1]; -1.11 in assay [2]; -0.914 in assay [3]; 0.0217 in [4]; -0.97 in assay [5]; -1.66 in [6]. Moreover, the z-score was 0.344 (inactive) in assay [7]; 0.921 in assay [8]; -0.0607 in [9]; -0.981 (inactive) in [10]; -1.3 in assay [11]; -0.252 (inactive) in assay [12]. Further, the z-score in [13] is -1.48 (inactive); in assay [15], 1.99 (inactive); in assay [16], -0.0819 (inactive); in assay [17], -0.575 (inactive); in assay [18] it was -0.339 (inactive); in assay [19], -2.2. In addition, the figures for the composite z-score in assay [14] and in assay [20] were 0.291 (inactive) and 0.287, respectively.
